Pf apPOL block = Pf-apPOL inhibitors, biochemical, fluorescence. 210,000 tested, 0.25% active. Plasmodium falciparum apicoplast DNA polymerase (apPOL). Recombinant Pf-apPOL, molecular beacon fluorescence, 1.5 h. inhibition, % at 10 µM
mHTT-CaM PPI inh = mutant huntingtin-calmodulin interaction inhibitors – biochemical, AlphaScreen, primary screen; AlphaScreen His-mHTT/GST-CaM binding, luminescence; inhibition, % at 15 µM; 190,000 tested, 3.6% active; AID 1671202, 2021
Target sequence (P42858 whole entry, looked up, change not shown): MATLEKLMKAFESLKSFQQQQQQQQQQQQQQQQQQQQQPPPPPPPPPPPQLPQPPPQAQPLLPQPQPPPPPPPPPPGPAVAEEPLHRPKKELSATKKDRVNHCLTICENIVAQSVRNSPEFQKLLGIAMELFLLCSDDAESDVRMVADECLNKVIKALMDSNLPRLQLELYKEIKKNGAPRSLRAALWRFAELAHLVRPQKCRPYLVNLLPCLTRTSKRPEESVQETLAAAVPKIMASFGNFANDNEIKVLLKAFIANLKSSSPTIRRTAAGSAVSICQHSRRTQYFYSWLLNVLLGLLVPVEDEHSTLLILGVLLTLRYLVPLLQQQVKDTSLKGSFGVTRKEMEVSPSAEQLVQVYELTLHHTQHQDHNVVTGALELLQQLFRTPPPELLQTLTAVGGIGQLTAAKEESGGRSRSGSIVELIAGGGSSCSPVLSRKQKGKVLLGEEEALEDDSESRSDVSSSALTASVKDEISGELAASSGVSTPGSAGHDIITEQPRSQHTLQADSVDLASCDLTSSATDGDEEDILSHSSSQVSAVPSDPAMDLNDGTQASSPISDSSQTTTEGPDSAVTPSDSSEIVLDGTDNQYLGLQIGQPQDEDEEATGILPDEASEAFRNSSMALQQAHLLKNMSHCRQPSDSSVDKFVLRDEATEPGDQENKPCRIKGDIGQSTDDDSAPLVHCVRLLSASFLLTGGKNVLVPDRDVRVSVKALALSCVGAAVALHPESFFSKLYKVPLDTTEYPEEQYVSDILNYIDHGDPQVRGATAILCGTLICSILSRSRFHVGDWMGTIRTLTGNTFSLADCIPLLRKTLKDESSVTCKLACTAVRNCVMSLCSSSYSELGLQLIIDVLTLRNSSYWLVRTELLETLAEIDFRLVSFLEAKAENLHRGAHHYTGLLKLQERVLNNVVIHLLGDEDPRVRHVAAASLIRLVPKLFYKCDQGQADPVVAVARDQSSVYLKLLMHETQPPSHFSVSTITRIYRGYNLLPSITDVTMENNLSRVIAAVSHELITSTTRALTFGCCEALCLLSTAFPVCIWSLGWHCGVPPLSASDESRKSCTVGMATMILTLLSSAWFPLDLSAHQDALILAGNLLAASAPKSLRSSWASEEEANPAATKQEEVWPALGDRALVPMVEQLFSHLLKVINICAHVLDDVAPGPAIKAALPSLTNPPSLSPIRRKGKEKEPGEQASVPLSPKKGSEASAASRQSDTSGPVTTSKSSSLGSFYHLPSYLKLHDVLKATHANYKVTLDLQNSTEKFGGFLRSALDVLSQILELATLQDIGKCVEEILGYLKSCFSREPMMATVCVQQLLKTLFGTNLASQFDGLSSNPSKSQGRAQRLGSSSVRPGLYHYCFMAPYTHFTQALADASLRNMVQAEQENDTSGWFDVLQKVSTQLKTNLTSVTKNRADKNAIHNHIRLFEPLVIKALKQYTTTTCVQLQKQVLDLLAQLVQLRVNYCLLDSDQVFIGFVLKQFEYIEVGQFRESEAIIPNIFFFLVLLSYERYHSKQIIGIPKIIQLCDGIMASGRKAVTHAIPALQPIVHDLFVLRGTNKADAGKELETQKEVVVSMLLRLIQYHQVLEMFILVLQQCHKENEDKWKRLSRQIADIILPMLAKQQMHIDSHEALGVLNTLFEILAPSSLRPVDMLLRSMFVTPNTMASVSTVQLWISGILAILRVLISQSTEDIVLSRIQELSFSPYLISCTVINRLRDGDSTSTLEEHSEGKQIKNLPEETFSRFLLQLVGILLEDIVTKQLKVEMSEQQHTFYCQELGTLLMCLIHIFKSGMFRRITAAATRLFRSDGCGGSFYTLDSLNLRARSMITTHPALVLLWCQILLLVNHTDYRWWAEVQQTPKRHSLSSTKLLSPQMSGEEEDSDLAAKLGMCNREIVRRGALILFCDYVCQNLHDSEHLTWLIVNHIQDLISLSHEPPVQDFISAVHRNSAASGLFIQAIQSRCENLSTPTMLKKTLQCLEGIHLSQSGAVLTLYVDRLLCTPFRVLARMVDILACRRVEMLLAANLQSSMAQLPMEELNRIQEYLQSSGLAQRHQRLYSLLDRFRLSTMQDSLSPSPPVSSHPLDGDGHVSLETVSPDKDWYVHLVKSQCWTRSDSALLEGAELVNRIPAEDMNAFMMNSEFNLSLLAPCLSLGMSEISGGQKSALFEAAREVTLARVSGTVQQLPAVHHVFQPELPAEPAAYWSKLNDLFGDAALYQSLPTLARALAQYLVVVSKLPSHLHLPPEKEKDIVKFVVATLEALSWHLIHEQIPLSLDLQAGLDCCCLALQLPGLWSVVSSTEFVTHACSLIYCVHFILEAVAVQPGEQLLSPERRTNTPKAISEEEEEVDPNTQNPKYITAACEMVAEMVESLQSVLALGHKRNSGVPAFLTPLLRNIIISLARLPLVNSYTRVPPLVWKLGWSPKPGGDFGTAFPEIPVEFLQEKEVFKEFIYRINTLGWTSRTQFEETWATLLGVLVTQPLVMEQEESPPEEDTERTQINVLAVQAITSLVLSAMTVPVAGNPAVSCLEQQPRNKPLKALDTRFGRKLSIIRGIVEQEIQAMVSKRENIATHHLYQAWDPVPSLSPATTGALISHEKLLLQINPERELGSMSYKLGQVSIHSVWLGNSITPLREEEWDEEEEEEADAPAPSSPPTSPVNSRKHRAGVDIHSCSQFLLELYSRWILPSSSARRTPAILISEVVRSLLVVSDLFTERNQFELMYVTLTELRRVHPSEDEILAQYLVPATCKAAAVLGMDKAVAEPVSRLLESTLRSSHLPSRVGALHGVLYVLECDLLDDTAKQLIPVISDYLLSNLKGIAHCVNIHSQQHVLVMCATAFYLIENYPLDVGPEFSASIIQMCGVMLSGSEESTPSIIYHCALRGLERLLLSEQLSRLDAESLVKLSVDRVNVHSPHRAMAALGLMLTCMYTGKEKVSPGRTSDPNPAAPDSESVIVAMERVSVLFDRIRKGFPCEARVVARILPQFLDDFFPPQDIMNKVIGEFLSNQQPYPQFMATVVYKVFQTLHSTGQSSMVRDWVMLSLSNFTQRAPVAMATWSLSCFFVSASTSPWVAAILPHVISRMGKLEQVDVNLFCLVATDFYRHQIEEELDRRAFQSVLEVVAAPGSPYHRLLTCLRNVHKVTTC
Numbers stand for hits; ! = not active in a repeat. In the library only some 3.6% were active in any assay of this set; here they are far more common. Rule as the data show it: active = inhibition above about 50%; inactive = the rest.

For COc1cccc(N2CCN(c3nc(C(=O)N(C)C)cs3)CC2)c1 the results were Pf apPOL block inactive and mHTT-CaM PPI inh inactive.
COc1ccc(C(=O)N=C2C=C(C)C(=O)C(C)=C2)cc1 was read as Pf apPOL block inactive and mHTT-CaM PPI inh inactive.
O=C1CCC[C@H]2C[C@H](NCc3ccc(F)cc3)CC[C@]23CCCN13 was read as Pf apPOL block inactive and mHTT-CaM PPI inh inactive.
O=C(CN1N=C(c2ccc(Cl)cc2)CCC1=O)NCCc1ccc(Cl)cc1 was read as Pf apPOL block inactive and mHTT-CaM PPI inh inactive.
Screening COc1ccc(CNC(=O)C2CCCN(C(=O)c3cccc(C(F)(F)F)c3)C2)cc1 (configuration not stated) returned Pf apPOL block inactive and mHTT-CaM PPI inh inactive.
For CC(=O)C1=C(C)NC(SCC(N)=O)=C(C#N)C1c1cccc([N+](=O)[O-])c1 (configuration not stated) the results were Pf apPOL block inactive and mHTT-CaM PPI inh inactive.
Screening COc1ccc(C(O)=C(C#N)c2nc3ccccc3[nH]2)cc1 returned Pf apPOL block inactive and mHTT-CaM PPI inh inactive.
`Cc1cc2nc(-c3cccc(N)c3C)oc2cc1C` gave Pf apPOL block inactive and mHTT-CaM PPI inh inactive.
For O=C1c2ccccc2-c2c1cccc2C(=O)N1CCOCC1 the results were Pf apPOL block inactive and mHTT-CaM PPI inh inactive.
`Cc1cc(C)cc(-n2cc(-c3ccc4c(c3)OCO4)[nH]c2=O)c1` gave Pf apPOL block inactive and mHTT-CaM PPI inh inactive.
For COc1cc(/C=C2/C(=O)N(c3cccc(Br)c3)N=C2C)cc(OC)c1O the results were Pf apPOL block inactive and mHTT-CaM PPI inh 88.0.
Screening O=c1[nH]c2c(c(=O)[nH]1)C(c1cc([N+](=O)[O-])c(N3CCOCC3)cc1N1CCOCC1)O2 (configuration not stated) returned Pf apPOL block inactive and mHTT-CaM PPI inh inactive.
CCOc1ccc(C=C2Oc3cc(OCC(=O)OC)ccc3C2=O)cc1 was read as Pf apPOL block inactive and mHTT-CaM PPI inh inactive.
O=C(Nc1nnc(C2CC(=O)N(c3ccc(F)cc3)C2)o1)c1ccc(F)cc1 (configuration not stated) was read as Pf apPOL block inactive and mHTT-CaM PPI inh inactive.
For O=C1NC2(CCN(Cc3ccccc3)CC2)N=C1c1cccc(F)c1 the results were Pf apPOL block inactive and mHTT-CaM PPI inh inactive.
COc1cccc(CN2CCC3(CC2)N=C(c2ccccc2)C(=O)N3)c1 was read as Pf apPOL block inactive and mHTT-CaM PPI inh 57.6.
Screening COc1ccccc1NC(=O)c1c(NCc2cccnc2)sc2c1CCC(C)C2 (configuration not stated) returned Pf apPOL block inactive and mHTT-CaM PPI inh 80.
Cn1c(C2CCN(C(=O)c3cc4c(s3)CCCC4)C2)nc2cccnc21 (configuration not stated) was read as Pf apPOL block inactive and mHTT-CaM PPI inh inactive.
For Cc1ccc(NC(=O)N2CC3CC2CC3NS(=O)(=O)c2ccccc2)c(C)c1 (configuration not stated) the results were Pf apPOL block inactive and mHTT-CaM PPI inh inactive.
`O=c1c2ccccc2c(-c2ccc(Cl)cc2)nn1-c1cc(N2CCNCC2)ccc1[N+](=O)[O-]` gave Pf apPOL block inactive and mHTT-CaM PPI inh 98.
`COc1ccc2[nH]cc(CCNC(=O)CC3CCN(C(=O)C4CCCCC4)CC3)c2c1` gave Pf apPOL block inactive and mHTT-CaM PPI inh inactive.
`O=C(CN(c1ccccc1)S(=O)(=O)c1ccc(Cl)cc1)Nc1ccc2c(c1)OCO2` gave Pf apPOL block inactive and mHTT-CaM PPI inh inactive.
`COc1cc2c(cc1OC)C(COc1ccccc1OC)N(C(C)=O)CC2` (configuration not stated) gave Pf apPOL block inactive and mHTT-CaM PPI inh inactive.
`Cc1nc(C)c(Cc2ccc(Cl)cc2)c(N2CCN(C(=O)C3CCC3)CC2)n1` gave Pf apPOL block inactive and mHTT-CaM PPI inh 93.
`Cc1ccc(CN2CCc3nc(Nc4ccc5c(c4)OCCO5)ncc3C2)cc1` gave Pf apPOL block inactive and mHTT-CaM PPI inh 72.5.
Screening Fc1ccc(-c2cc3n(n2)CCCN(Cc2cccc(F)c2)C3)cc1 returned Pf apPOL block inactive and mHTT-CaM PPI inh 92.0.
For Fc1ccc(C2Oc3ccc(Cl)cc3C3CC(c4ccco4)=NN32)cc1F (configuration not stated) the results were Pf apPOL block inactive and mHTT-CaM PPI inh 82.
Screening CC1CCN(CC(O)COc2ccc(C(C)(C)C)cc2)CC1 (configuration not stated) returned Pf apPOL block inactive and mHTT-CaM PPI inh inactive.
Screening O=C1OC(c2ccccc2F)=N/C1=C/c1ccc(Cl)cc1Cl returned Pf apPOL block inactive and mHTT-CaM PPI inh inactive.
`CC(C)C(=O)Nc1nnc(-c2ccc(Br)cc2)o1` gave Pf apPOL block inactive and mHTT-CaM PPI inh inactive.
For CC(=O)Nc1cc2cc(NC(=O)c3ccc([N+](=O)[O-])cc3)ccc2oc1=O the results were Pf apPOL block inactive.
Cn1cccc1C1CC(c2ccccc2Cl)=NN1C(=O)CN1CCCCC1 (configuration not stated) was read as Pf apPOL block inactive and mHTT-CaM PPI inh 94.
Screening Cc1ccc(C2=NNC3(S2)C(=O)Nc2ccccc23)cc1 (configuration not stated) returned Pf apPOL block inactive and mHTT-CaM PPI inh 99.
For O=C(CCOc1ccccc1)N(CCN1CCOCC1)c1nc2c(Cl)cccc2s1 the results were Pf apPOL block inactive and mHTT-CaM PPI inh 87.1.
`Cc1ccc(C)c(N2CCN(C(=O)c3ccc(-c4cccnc4)nc3)CC2)c1` gave Pf apPOL block inactive and mHTT-CaM PPI inh 64.
Screening O=C1CCC[C@@H]2C[C@@]3(C[C@@H]4CCN1[C@H]24)Nc1cc(Cl)ccc1NC3=NCc1ccccc1 returned Pf apPOL block inactive and mHTT-CaM PPI inh 62.
Screening CCc1ccc(-n2c(SCC(=O)Nc3ccc(OC)cc3OC)nc3[nH]ncc3c2=O)cc1 returned Pf apPOL block inactive and mHTT-CaM PPI inh 68.
Screening Cn1c(=O)n(Cc2ccccc2Cl)c2ccccc21 returned Pf apPOL block inactive and mHTT-CaM PPI inh inactive.
Screening O=C(O)CCCc1nc2ccccc2[nH]1 returned Pf apPOL block inactive and mHTT-CaM PPI inh inactive.
COc1ccc(-c2nc(=S)c3c(n2CCCO)CCCC3)cc1 was read as Pf apPOL block inactive and mHTT-CaM PPI inh inactive.
Screening O=C(NCCC1=CCCCC1)c1ncn[nH]1 returned Pf apPOL block inactive and mHTT-CaM PPI inh 94.
Screening Cc1cccc(-n2ccnc2SCC(=O)Nc2cccc(C(F)(F)F)c2)c1C returned Pf apPOL block inactive and mHTT-CaM PPI inh inactive.
For CCCn1c(C(=O)NCc2ccccn2)cc2sc(Br)cc21 the results were Pf apPOL block inactive and mHTT-CaM PPI inh 72.
CC1C(C#N)=C(SCC(=O)Nc2ccc(Br)cc2)NC2=C1C(=O)CC(C)(C)C2 (configuration not stated) was read as Pf apPOL block inactive and mHTT-CaM PPI inh inactive.
For COc1ccccc1CC(=O)N1CCN(c2ccccn2)CC1 the results were Pf apPOL block inactive and mHTT-CaM PPI inh inactive.
Screening Cc1cc(C)c(NC(=O)CN(C)S(=O)(=O)c2ccc3[nH]c4c(c3c2)CCCC4)c(C)c1 returned Pf apPOL block inactive and mHTT-CaM PPI inh inactive.
CC(C(=O)Nc1ccc([N+](=O)[O-])cc1Br)N1C(=O)c2ccccc2C1=O (configuration not stated) was read as Pf apPOL block inactive and mHTT-CaM PPI inh inactive.
`O=[N+]([O-])c1cc(Br)c2nsnc2c1N1CCOCC1` gave Pf apPOL block inactive and mHTT-CaM PPI inh 67!.
For Cc1ccc(C(=O)N2CCC(c3nc4ccncc4n3C)C2)cc1F (configuration not stated) the results were Pf apPOL block inactive and mHTT-CaM PPI inh inactive.

Screening results deposited in PubChem by University of Kansas High Throughput Screening Laboratory.
